According to PubChem BioAssay AID1159580 (chemical genetic matrix, 2015):
About 2,000 (36%) of roughly 5,500 compounds were called active. About 18% were inconclusive and are not listed. Rule as the data show it: active = normalized growth mostly below about 0.91 (no sharp cut-off); inconclusive = no clear call, values can overlap the other calls; inactive = mostly above about 0.92. The list shows a part of the results.

Experiment: chemical genetic growth profiling, strain panel (AID 1159580);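 also: tested at 20 µM; growth read once vehicle control cultures reached saturation at 30 °C; 1 = growth at the plate median or of vehicle wells; lower values mean less growth of the strain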
Details: growth OD

Measured: normalized growth

O=c1[nH]c(=O)n(C2C[C@@H](O)[C@@H](CO)O2)cc1F (stereo partly drawn)
inactive: S. cerevisiae deletion strains, locus YJR066W, strain TOR1, hits give low values 0.932 | S. cerevisiae deletion strains, locus YKL009W, strain mrt4, hits give low values 1.04 | S. cerevisiae deletion strains, locus YKL068W, hits give low values 1 | S. cerevisiae deletion strains, locus YKL085W, strain MDH1 (second series), hits give low values 0.996 | S. cerevisiae deletion strains, locus YKL085W, strain MDH1, hits give low values 0.996 | S. cerevisiae deletion strains, locus YKL160W, strain elf1, hits give low values 1 | S. cerevisiae deletion strains, locus YKR001C, strain vps1, hits give low values 1.01 | S. cerevisiae deletion strains, locus YKR026C, strain gcn3, hits give low values 0.978 | S. cerevisiae deletion strains, locus YKR091W, strain srl3, hits give low values 0.995 | S. cerevisiae deletion strains, locus YLL001W, strain dnm1, hits give low values 0.992 | S. cerevisiae deletion strains, locus YLL026W, hits give low values 0.985 | S. cerevisiae deletion strains, locus YLL041C, strain sdh2, hits give low values 0.984 | S. cerevisiae deletion strains, locus YLR027C, strain aat2, hits give low values 0.994 | S. cerevisiae deletion strains, locus YLR039C, strain RIC1, hits give low values 1.04 | S. cerevisiae deletion strains, locus YLR058C, strain SHM2, hits give low values 1.02 | S. cerevisiae deletion strains, locus YLR102C, strain apc9, hits give low values 1.01 | S. cerevisiae deletion strains, locus YLR113W, strain HOG1, hits give low values 0.986 | S. cerevisiae deletion strains, locus YLR221C, strain rsa3, hits give low values 1.01 | S. cerevisiae deletion strains, locus YLR258W, strain gsy2, hits give low values 1.01 | S. cerevisiae deletion strains, locus YLR262C, strain YPT6 (second series), hits give low values 1.02 | S. cerevisiae deletion strains, locus YLR262C, strain YPT6, hits give low values 1.04 | S. cerevisiae deletion strains, locus YLR268W, strain sec22, hits give low values 1.03 | S. cerevisiae deletion strains, locus YLR320W, strain mms22, hits give low values 1.01 | S. cerevisiae deletion strains, locus YLR330W, strain CHS5, hits give low values 1.01 | S. cerevisiae deletion strains, locus YLR342W, strain FKS1 (second series), hits give low values 1.02 | S. cerevisiae deletion strains, locus YLR342W, strain FKS1, hits give low values 1.01 | S. cerevisiae deletion strains, locus YLR357W, strain rsc2, hits give low values 0.974 | S. cerevisiae deletion strains, locus YLR370C, strain arc18, hits give low values 1 | S. cerevisiae deletion strains, locus YLR371W, strain rom2, hits give low values 1.02 | S. cerevisiae deletion strains, locus YLR384C, strain iki3, hits give low values 0.982 | S. cerevisiae deletion strains, locus YLR418C, strain cdc73, hits give low values 1.02 | S. cerevisiae deletion strains, locus YML016C, strain PPZ1, hits give low values 1.01 | S. cerevisiae deletion strains, locus YML032C, strain rad52, hits give low values 1 | S. cerevisiae deletion strains, locus YML120C, strain ndi1, hits give low values 0.984 | S. cerevisiae deletion strains, locus YML124C, strain tub3, hits give low values 1.01 | S. cerevisiae deletion strains, locus YMR058W, strain fet3, hits give low values 0.986 | S. cerevisiae deletion strains, locus YMR078C, strain ctf18, hits give low values 1.01 | S. cerevisiae deletion strains, locus YMR125W, strain sto1, hits give low values 0.985 | S. cerevisiae deletion strains, locus YMR129W, hits give low values 0.999 | S. cerevisiae deletion strains, locus YMR205C, strain PFK2, hits give low values 1.01 | S. cerevisiae deletion strains, locus YMR223W, strain ubp8, hits give low values 1 | S. cerevisiae deletion strains, locus YMR231W, strain pep5, hits give low values 1.01 | S. cerevisiae deletion strains, locus YMR263W, strain SAP30, hits give low values 1.05 | S. cerevisiae deletion strains, locus YMR307W, strain GAS1, hits give low values 1.05 | S. cerevisiae deletion strains, locus YNL067W, strain RPL9B, hits give low values 1.06 | S. cerevisiae deletion strains, locus YNL071W, strain lat1, hits give low values 0.993 | S. cerevisiae deletion strains, locus YNL153C, strain GIM3, hits give low values 1.04 | S. cerevisiae deletion strains, locus YNL183C, strain NPR1, hits give low values 0.93 | S. cerevisiae deletion strains, locus YNL209W, strain ssb2, hits give low values 0.987 | S. cerevisiae deletion strains, locus YNL233W, strain BNI4, hits give low values 1.05 | S. cerevisiae deletion strains, locus YNL248C, strain rpa49, hits give low values 0.973 | S. cerevisiae deletion strains, locus YNL250W, strain rad50, hits give low values 1 | S. cerevisiae deletion strains, locus YNL271C, strain bni1, hits give low values 1.01 | S. cerevisiae deletion strains, locus YNL298W, strain CLA4, hits give low values 0.996 | S. cerevisiae deletion strains, locus YNL307C, strain MCK1, hits give low values 1.02 | S. cerevisiae deletion strains, locus YNL322C, strain KRE1 (second series), hits give low values 0.999 | S. cerevisiae deletion strains, locus YNL322C, strain KRE1, hits give low values 1 | S. cerevisiae deletion strains, locus YNR049C, strain mso1, hits give low values 0.982 | S. cerevisiae deletion strains, locus YNR052C, strain pop2, hits give low values 1.01 | S. cerevisiae deletion strains, locus YOL012C, strain htz1 1.63 | S. cerevisiae deletion strains, locus YOL147C, strain pex11, hits give low values 1.02 | S. cerevisiae deletion strains, locus YOR001W, strain rrp6, hits give low values 0.987 | S. cerevisiae deletion strains, locus YOR061W, strain CKA2, hits give low values 1.01 | S. cerevisiae deletion strains, locus YOR069W, strain VPS5, hits give low values 1.01 | S. cerevisiae deletion strains, locus YOR070C, strain gyp1, hits give low values 1.01 | S. cerevisiae deletion strains, locus YOR080W, strain dia2, hits give low values 1 | S. cerevisiae deletion strains, locus YOR083W, strain WHI5, hits give low values 1.01 | S. cerevisiae deletion strains, locus YOR106W, strain vam3, hits give low values 0.996 | S. cerevisiae deletion strains, locus YOR136W, strain idh2, hits give low values 1.02 | S. cerevisiae deletion strains, locus YOR144C, strain elg1, hits give low values 1.01 | S. cerevisiae deletion strains, locus YOR184W, strain ser1, hits give low values 1.02 | S. cerevisiae deletion strains, locus YOR231W, strain MKK1, hits give low values 0.98 | S. cerevisiae deletion strains, locus YOR265W, strain rbl2, hits give low values 1.01 | S. cerevisiae deletion strains, locus YOR270C, strain vph1, hits give low values 0.994 | S. cerevisiae deletion strains, locus YOR290C, strain snf2, hits give low values 0.989 | S. cerevisiae deletion strains, locus YOR316C, strain cot1, hits give low values 1.02 | S. cerevisiae deletion strains, locus YPL051W, strain arl3, hits give low values 1.02 | S. cerevisiae deletion strains, locus YPL078C, strain atp4, hits give low values 0.976 | S. cerevisiae deletion strains, locus YPL106C, strain sse1, hits give low values 1.01 | S. cerevisiae deletion strains, locus YPL240C, strain hsp82, hits give low values 0.987 | S. cerevisiae deletion strains, locus YPL241C, strain CIN2, hits give low values 1 | S. cerevisiae deletion strains, locus YPL256C, strain CLN2, hits give low values 0.957 | S. cerevisiae deletion strains, locus YPR119W, strain clb2, hits give low values 1.01 | S. cerevisiae deletion strains, locus YPR141C, strain kar3, hits give low values 1.01 | S. cerevisiae deletion strains, locus YPR163C, strain tif3, hits give low values 1.01 | S. cerevisiae deletion strains, locus YPR167C, strain met16, hits give low values 1.02 | S. cerevisiae deletion strains, strain wtn01, hits give low values 0.996 | S. cerevisiae strains, strain wild type, hits give low values 1.01
